Screening data: PubChem BioAssay, National Center for Advancing Translational Sciences (NCATS)
VP16 counter – inhibits Gal4-VP16 luciferase reporter, ROR gamma counter-screen; Drosophila S2 Gal4-VP16 UAS-luciferase, luminescence, 20 h; AID 2546; Potency, µM (doses to about 53.6 µM), without a hit: at the highest dose activity, negative = inhibition, hits mostly inhibitors; 310,000 tested, 3.5% active;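 note: Gal4-VP16 expression switched on by copper sulfate through the metallothionein promoter; potency is the fitted concentration of half-maximal effect; % is set by controls: 0 for no effect and ±100 for the full control effect; nearly all actives have a fitted effect of over 50% in size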
Chronic BCR inh – chronic active BCR signaling inhibition; ABC-DLBCL IkBa-CBG/CBR reporter, luminescence ratio, 4 h; AID 493014; 340,000 tested, 0.05% active; Potency, µM (titrated, usually from 46.1 µM), for the others: top-dose activity change, negative = inhibition, most hits filed as inhibitors; active = well fitted inhibition curve with a large enough effect in the signal ratio, with a control signal flat, not every such curve was filed as active; inconclusive = small, poorly fitted or top-dose-only effect, or effect the other way, or a change in a side signal; the % refers to the signal ratio;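 note: potency is the fitted concentration of half-maximal effect; plate controls were basal doxycycline-induced cells for no effect and cells given 10 µM MG132 for full effect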
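Doxycycline induced both beetle luciferases in TMD8 lymphoma cells; IKK-driven degradation limits the IkappaBalpha-fused green signal, while red luminescence normalises for cell number and nonspecific effects. Compounds tested up to 46 uM, 4 hrs.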
Giardia kill – Giardia lamblia killing. activity change, % at 7.66 µM, hits read low. Giardia lamblia trophozoite viability. 340,000 tested, 0.15% active. AID 540267; in the data active = activity change below about -80%; inconclusive = between about -30% and that limit;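 note: parasites exposed to compound for two days anaerobically before the ATP read; % is set by controls: 0 for no effect and ±100 for the full control effect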
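Media and compound were dispensed first, then trophozoites at 100 cells/well; plates sat 48 hrs at 37 deg C without oxygen before ATP luminescence reagent was added and read after 15-30 min at room temperature.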
RORgamma inh – inhibitors of mouse ROR gamma transcriptional activity. P51450. Drosophila S2 Gal4-RORgamma UAS-luciferase reporter, 20 h. Potency, µM (series often up to 53.6 µM), for inactives: top-dose activity change, negative = inhibition, usual class: inhibitors. 310,000 tested, 5.4% active. AID 2551; note: potency is the fitted concentration of half-maximal effect; % is set by controls: 0 for no effect and ±100 for the full control effect; nearly all actives have a fitted effect of over 60% in size
Target sequence (P51450 whole entry, looked up, the tested form may be a part): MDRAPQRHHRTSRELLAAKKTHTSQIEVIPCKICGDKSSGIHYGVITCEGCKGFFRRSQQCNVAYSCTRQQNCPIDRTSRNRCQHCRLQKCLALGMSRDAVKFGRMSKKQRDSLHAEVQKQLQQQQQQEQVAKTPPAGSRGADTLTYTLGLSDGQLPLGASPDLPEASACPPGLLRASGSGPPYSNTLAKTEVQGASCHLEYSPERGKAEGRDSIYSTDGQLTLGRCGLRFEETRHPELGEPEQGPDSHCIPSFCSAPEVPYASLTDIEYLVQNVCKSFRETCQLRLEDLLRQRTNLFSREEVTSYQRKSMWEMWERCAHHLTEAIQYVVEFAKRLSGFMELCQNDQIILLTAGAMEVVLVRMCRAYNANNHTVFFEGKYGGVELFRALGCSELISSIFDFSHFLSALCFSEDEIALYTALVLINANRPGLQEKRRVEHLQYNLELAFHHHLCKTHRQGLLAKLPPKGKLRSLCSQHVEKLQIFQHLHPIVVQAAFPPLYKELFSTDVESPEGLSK
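Luminescence from a UAS-regulated Photinus luciferase reporter in stably transfected Drosophila Schneider cells is measured; decreased signal marks ROR gamma inhibition. Fusion expression is induced by 700 uM copper sulfate for 20 hr.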
SW480 rerep – DNA re-replication induction in SW480 cells | SW480 DNA re-replication, Hoechst DNA content imaging, 48 h | Potency, µM (series often up to 46.1 µM), for the others: at the highest dose re-replication activation, hits mostly activators | 340,000 tested, 1.8% active | AID 624297; note: potency is the fitted concentration of half-maximal effect; % of control where 0% means no effect; nearly all actives have a fitted effect of over 55% in size
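Cells (250 per well) received 23 nL compound or DMSO by pin tool and were kept 48 hr at 37 C, 5% CO2. Nuclei were then stained with Hoechst for 40 min and scanned for DNA content.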
MCF10A rerep – induces DNA re-replication in MCF 10a normal breast cells; Potency, µM (series often up to 46.1 µM), for inactives: top-dose activity, positive = re-replication, usual class: activators; MCF 10A DNA re-replication, Hoechst nuclear intensity, 48 h; AID 624296; 350,000 tested, 2.9% active; note: potency is the fitted concentration of half-maximal effect; % of control where 0% means no effect; nearly all actives have a fitted effect of over 50% in size
Numbers without * were called inactive; ? = inconclusive; · = not tested or not shown; [ ] = another dose, or the depositor's remark. Sampled rows, rich in hits. Any-hit rate of the full collection: about 8.3%. Unless noted, calls come from the whole dose curve; as a rule, active = well fitted curve in the direction sought with a large enough effect; inconclusive = small, poorly fitted or top-dose-only effect, or another doubt; inactive = no such curve, though single readings can be large; an effect the other way counts as inactive or inconclusive.

SMILES	VP16 counter	Chronic BCR inh	Giardia kill	RORgamma inh	SW480 rerep	MCF10A rerep
Nc1c(-c2ccc3c(c2)OCCO3)oc2ccccc2c1=O	7%	-5%	-19	5%	21µM*	18µM*
CCNC1CCC(Nc2ccnc3cc(Cl)ccc23)CC1 (stereo not drawn)	·	·	-13	·	?	13%
CN(C)CCCn1c(=S)[nH]c2sc3c(c2c1=O)CCCC3	?	1%	4	14µM*	6%	11%
O=C(O)CCCCCNc1ccc2nsnc2c1[N+](=O)[O-]	-10%	?	-1	9%	0%	-4%
CC(C)Oc1ccc(CNC(=O)c2cc(S(=O)(=O)N3CCOCC3)cn2C)cc1	2%	6%	-29	15%	-35%	-1%
CCc1ccc(NC(=S)Nc2cc(OC)c(NC(=O)C(C)C)cc2OC)cc1	18µM*	0%	-16	8.9µM*	3%	2%
O=C(CN(Cc1ccc(Cl)c(Cl)c1)S(=O)(=O)c1ccccc1)N/N=C\c1ccc2c(c1)OCO2	0%	-10%	-16	-2%	?	19%
Cc1ccc(-n2ncc3c2CCCC3NC(=O)c2ocnc2C)cc1C (stereo not drawn)	7.1µM*	?	0	21%	-1%	13%
CN(CCc1ccccc1)C(=O)c1ccc(NC(=O)Cc2ccc(NC(=O)C3CCCN(C(=O)C4CC4)C3)cc2)cc1 (stereo not drawn)	·	·	-7	·	18µM*	-16%
O=C(/C=C/C(Cl)(Cl)Cl)Nc1ccc(Cl)cc1	·	·	-11	·	?	?
O=C(CCCSc1nc2ccccc2s1)NC1=NCCS1	4.5µM*	?	-18	0.89µM*	-5%	2%
COc1ccc(NC(=O)c2ccccc2NS(=O)(=O)c2ccc(CNC(C)=O)cc2)c(OC)c1	6%	-28%	-4	-16%	-41%	5.2µM*
CCOc1ccc(NC(=S)NCCCN2CCOCC2)cc1	-7%	6%	22	-24%	2%	3%
O=C(COC(=O)c1ccc(Br)o1)NCc1ccc(Cl)cc1	·	1%	12	·	2%	0%
COc1cc2c(cc1OC)C(C)N(C(=O)c1ccc(C)o1)CC2 (stereo not drawn)	3%	-15%	8	-11%	?	20%
C#CCOc1c(Cl)cc(/C=N/NC(N)=S)cc1OCC	?	?	34	14µM*	-1%	7%
Cn1c2ccccc2c2nnc(SCC(=O)NC3CC3)nc21	1%	0%	4	-21%	-46%	-3%
NS(=O)(=O)c1ccc(S(=O)(=O)N2CCN(c3nc(-c4ccccc4)nc4ccccc34)CC2)cc1	·	·	4	·	·	·
COc1ccc(-c2nn(-c3ccccc3)cc2/C=N/Nc2cccc(C(=O)O)c2)cc1	-3%	0%	7	?	-2%	?
COc1ccc(CC(=O)Nc2cccc3c2CCCC3)cc1	-4%	1%	19	8%	3%	12%
CC(C)(C)OC(=O)N1CCC(C(=O)NCC2CCCO2)CC1 (stereo not drawn)	-13%	6%	4	-3%	5%[9.22 µM]	?
Cc1ccc(-c2nc(N)sc2-c2ccc(C)cc2)cc1	?	?	-4	?	3%	23µM*
COC(=O)N1CCC[C@@]2(CCN(C(c3ccccc3)c3ccccc3)C2)C1	-7%	·	·	1%	·	·
COc1ccc(/C=N/NC(=O)c2ccc(CN3C(=O)c4cccc5cccc3c45)cc2)cc1O	-4%	-30%	7	40%	-84%	16µM*
Cc1cccc(N2CCN(C(=O)CNC(=O)c3cccc([N+](=O)[O-])c3)CC2)c1C	-2%	-3%	13	?	-9%	5%
SMILES	VP16 counter	Chronic BCR inh	Giardia kill	RORgamma inh	SW480 rerep	MCF10A rerep
Cc1ccc(-n2cc(-c3ccccc3)c3c(N4CCN(C)CC4)ncnc32)cc1	-13%	-2%	7	-32%	-4%	21µM*
COc1cccc(-c2nc(-c3ccccn3)no2)c1	4.5µM*	?	?	?	-8%	-4%
N#CC1=C2SCN(c3ccccc3)CN2C(=O)CC1c1c(Cl)cccc1Cl (stereo not drawn)	?	?	0	16µM*	12%	10%
O=C(O)c1ccc(N/N=C/c2c[nH]c3ccccc23)cc1	0.32µM*	?	11	0.035µM*	-32%	0%
Oc1ccccc1C=NCc1ccccc1	-12%	·	·	-18%	-3%	12%
CO[C@H]1COC(=O)[C@H](C)NC(=O)C/C=C\[C@@H](C)[C@@H](NS(=O)(=O)c2ccc(C)cc2)COC(=O)[C@H](OCc2ccccc2)/C=C\[C@@H]1C	1%[10 µM]	·	·	-9%[10 µM]	·	·
C#CC(C)OC(=O)Nc1cccc(Cl)c1 (stereo not drawn)	3%	·	·	?	·	·
COc1ccc(-c2c(-c3ccc(O)cc3O)n[nH]c2C(F)(F)F)cc1	10µM*	?	6	-68%	12µM*	?
CCc1ccc2c(c1)c(N=NC1=NC(=O)CS1)c(O)n2CC	?	9%	2	11µM*	-2%[9.22 µM]	11%
COC1(c2ccccc2)NC(=S)NN=C1c1ccccc1 (stereo not drawn)	?	-3%	22	11µM*	1%	?
CC(C)=CCC/C(C)=C/CNC(=O)C[C@H]1C[C@H](C(=O)N(C(C)C)C(C)C)[C@@]2(C)c3[nH]c4cc(-c5ccco5)ccc4c3CCN2C1=O	·	1%	-27	·	0%[9.22 µM]	?
N#CCC(=O)NNC(=S)Nc1ccccc1C(F)(F)F	?	5%	1	11µM*	-6%	?
N/C(=N\OC(=O)c1ccc2c(c1)OCO2)c1ccncc1	?	?	-2	10µM*	-15%	-3%
O=C(c1ccc2c(c1)OCO2)N(c1ccc(Cl)cc1)C1C=CS(=O)(=O)C1 (stereo not drawn)	0%	-4%	-1	6%	0%	4%
O=C1/C(=C\c2ccncc2)CCc2ccccc21	·	?	-6	·	9%	?
